{"source": "PubChem BioAssay (EPA / NIEHS)", "note": "Some compounds were tested as several samples or in several runs, with calls that do not always agree. The source made the active and inactive calls. Rule for the calls: active = hit-call score of the fitted dose curve at least 0.9, where 1 is the maximum; inactive = score below 0.9."}
{"experiment": "ATG_PBREM_CIS: Attagene CIS-FACTORIAL HepG2 Assay for human Phenobarbital-responsive Enhancer Module (PBREM) (AID 2282955)", "details": "HepG2 PBREM cis-reporter, Attagene multiplexed transcription; actives raise or lower the signal", "protocol": "ATG_CIS is a cell-based, multiplexed-readout assay that uses HepG2, a human liver cell line, with measurements taken at 24 hours after chemical dosing in a 24-well plate.ATG_PBREM_CIS is one of 52 assay component(s) measured or calculated from the ATG_CIS assay. It is designed to make measurements of mRNA induction, a form of inducible reporter, as detected with fluorescence intensity signals by Reverse transcription polymerase chain reaction (RT-PCR) and Capillary electrophoresis technology.Data from the assay component ATG_PBREM_CIS was analyzed into 1 assay endpoint. This assay endpoint, ATG_PBREM_CIS, was analyzed with bidirectional fitting relative to DMSO as the negative control and baseline of activity. Using a type of inducible reporter, measures of mRNA for gain or loss-of-signal activity can be used to understand the reporter gene at the transcription factor-level as they relate to the gene NR1I3. Furthermore, this assay endpoint can be referred to as a primary readout, because this assay has produced multiple assay endpoints where this one serves a reporter gene function. To generalize the intended target to other relatable targets, this assay endpoint is annotated to the nuclear receptor intended target family, where the subfamily is non-steroidal.\nHuman liver HepG2 cells are transiently transfected with multiple reporter transcription units (MRTUs) in 6-well plates using FuGene 6 reagent (Roche; 3 ml FuGene/1 mg DNA). The MRTU constructs are regulated by a cis-regulating element (promoter). […] A major difference between the CIS and TRANS system is that in CIS activities of endogenous TFs are measured, whereas the TRANS assay evaluates changes in activities of exogenous, chimeric NR-Gal4 proteins. […] At the end of 24 hour incubation, total RNA was isolated using TriZol reagent (Invitrogen). The isolated RNA is then reverse-transcribed using oligo(dT) primer and Mo-MLV reverse transcriptase (Invitrogen) with DNAse I (Ambion) treatment for 30 min. The one-tenth of the produced cDNA was amplified by PCR using Taq DNA polymerase (Invitrogen) and two reporter sequence-specific primers. The PCR products were fluorescently labeled by primer extension with 6-arboxyfluorescein (6-FAM) 5'-labeled reporter sequence-specific primer (2 min at 95 C, 20 s at 68 C and 10 min at 72 C) and these products were digested with 5U of HpaI (New England Biolabs) for 2h at 37 C. The fragments were purified using Qiaquick PCR columns (Qiagen), analyzed on an ABI 3130xL genetic analyzer (Applied Biosystems) with peak positions identified by using a set of X-rhodamine (ROX)-labeled MapMarker1000 molecular weight standards (BioVentures). The raw capillary electrophoresis data was processed using Attagraph software (Attagene)."}
{"compound": "COc1cc(-c2ccc(N)c(OC)c2)ccc1N", "outcome": "inactive", "AC50": "29.2 µM (active)"}
{"compound": "COC(=O)Cc1ccccc1", "outcome": "inactive"}
{"compound": "CC(C)OC(=O)Nc1ccccc1", "outcome": "inactive"}
{"compound": "COc1cccc(C=O)c1", "outcome": "inactive"}
{"compound": "Oc1cccc2cccnc12", "outcome": "inactive"}
{"compound": "CC(C)(c1ccc(OCC2CO2)cc1)c1ccc(OCC2CO2)cc1", "note": "(stereo not given)", "outcome": "inactive"}
{"compound": "CCOP(OCC)OCC", "outcome": "inactive"}
{"compound": "CCC(C)(C)c1ccc(O)c(C(C)(C)CC)c1", "outcome": "inactive"}
{"compound": "Nc1cccc(Cl)c1", "outcome": "inactive"}
{"compound": "COc1ccccc1OC", "outcome": "inactive"}
{"compound": "C1CCC(NC2CCCCC2)CC1", "outcome": "inactive"}
{"compound": "CCN1CCC2(CC1)COc1cc3c(cc12)N(C(=O)c1ccc(-c2ccc(-c4nnc(C)o4)cc2C)cc1)CC3", "outcome": "inactive"}
{"compound": "N#Cc1ccccn1", "outcome": "inactive"}
{"compound": "Fc1ccc(C2(Cn3cncn3)OC2c2ccccc2Cl)cc1", "note": "(stereo not given)", "outcome": "inactive"}
{"compound": "O=C(Cc1ccccc1)c1ccccc1", "outcome": "inactive"}
{"compound": "CC12CC1(C)C(=O)N(c1cc(Cl)cc(Cl)c1)C2=O", "note": "(stereo not given)", "outcome": "inactive", "AC50": "11.1 µM (active)"}
{"compound": "C[C@H]1CCCC(=O)CCC/C=C/c2cc(O)cc(O)c2C(=O)O1", "AC50": "5.35 µM (active)"}
{"compound": "CCOP(=S)(OCC)Oc1ccc(S(C)=O)cc1", "note": "(stereo not given)", "outcome": "inactive"}
{"compound": "Cc1cc(Cl)ccc1O[C@H](C)C(=O)O", "outcome": "inactive"}
{"compound": "ClC1=C(Cl)[C@]2(Cl)[C@H]3[C@H]([C@H]4C=C[C@H]3C4)[C@@]1(Cl)C2(Cl)Cl", "outcome": "inactive"}
{"compound": "ClCc1cccnc1", "outcome": "inactive"}
{"compound": "CC(C)(OO)c1ccccc1", "outcome": "inactive"}
{"compound": "ClCc1ccccn1", "outcome": "inactive"}
{"compound": "CCc1ccccc1N", "outcome": "inactive"}
{"compound": "O=c1[nH]c(=O)[nH]c(=O)[nH]1", "outcome": "inactive"}
{"compound": "c1ccc(N=NNc2ccccc2)cc1", "outcome": "inactive"}
{"compound": "CCCCOCCOC(C)=O", "outcome": "inactive"}
{"compound": "O=S(=O)(c1ccc(Cl)cc1)c1ccc(Cl)cc1", "outcome": "inactive"}
{"compound": "O=C(O)Cc1ccccc1", "outcome": "inactive"}
{"compound": "OCc1ccco1", "outcome": "inactive"}
{"compound": "C=C(C)C(=O)[O][Sn]([CH2]CCC)([CH2]CCC)[CH2]CCC", "outcome": "inactive"}
{"compound": "Cc1ccccc1N", "outcome": "inactive"}
{"compound": "[O-][Cl+2]([O-])O", "outcome": "inactive"}
{"compound": "Clc1ccc(COC(Cn2ccnc2)c2ccc(Cl)cc2Cl)cc1", "note": "(stereo not given)", "outcome": "inactive"}
{"compound": "Cl/C=C\\C[N+]12CN3CN(CN(C3)C1)C2", "outcome": "inactive"}
{"compound": "CCOP(=S)(OCC)Oc1nc(Cl)c(Cl)cc1Cl", "outcome": "inactive"}
{"compound": "Cc1ccc2ccccc2c1C", "outcome": "inactive"}
{"compound": "C[C@H]1O[C@@H](O[C@H]2[C@@H](O)C[C@H](O[C@H]3[C@@H](O)C[C@H](O[C@H]4CC[C@@]5(C)[C@H](CC[C@@H]6[C@@H]5CC[C@]5(C)[C@@H](C7=CC(=O)OC7)CC[C@]65O)C4)O[C@@H]3C)O[C@@H]2C)C[C@H](O)[C@@H]1O", "outcome": "inactive"}
